{"source": "ChEMBL document CHEMBL3988442", "about": "“University of Dundee, Small-Polar-MMV Screening Library” (2021)", "note": "Hit rate of the full screen: of about 38,000 compounds, about 1,200 (3.2%) showed an effect of 50% or more. The median lay at about -58%. The full list was thinned out, with strong results kept by preference.", "data": [{"test_system": "Plasmodium falciparum", "assay": "Calibr Malaria Delayed Death Assay SOP", "format": "functional, organism-based", "parameters": "scale not given: in the data most compounds retested in dose-response had high values", "conditions": "concentration 4.99e-06 (unit not given; other assays of the set use mol/L)", "units": {"Percent Effect": "%"}, "values": [{"molecule": "CC1(C)CC(N(Cc2cccnc2)Cc2cccnc2)CC(C)(C)N1.O=C(O)CC(O)(CC(=O)O)C(=O)O", "Percent Effect": -10.22}, {"molecule": "Cl.NCC1(c2cccc(Br)c2)CCOCC1", "Percent Effect": 78.65}, {"molecule": "COc1cc(F)ccc1N(C)Cc1cccnc1", "Percent Effect": -76.29}, {"molecule": "Cc1nn(C)cc1CN1CCCCCC1c1ccccc1Cl", "note": "(configuration not stated)", "Percent Effect": -108.4}, {"molecule": "O=C(NC1CC1)[C@H]1C[C@@H]2CCN(Cc3ccc4c(c3)OCO4)C[C@@H]2O1.O=C(O)C(F)(F)F", "Percent Effect": -22.11}, {"molecule": "c1ccc2c(c1)nnn2CCCNC1CCOC2(CCOCC2)C1", "note": "(configuration not stated)", "Percent Effect": -5.834}, {"molecule": "N#Cc1cnc(NCCCN2C(=O)COc3ccccc32)c(Cl)c1", "Percent Effect": -83.56}, {"molecule": "O[C@H]1[C@H](n2cc(-c3cccnc3)nn2)c2ccccc2C12CCNCC2", "Percent Effect": -21.88}, {"molecule": "COC[C@]1(O)CCN(Cc2c[nH]c(CC3CCCC3)n2)CC1(C)C", "Percent Effect": 15.86}, {"molecule": "COc1cc(N2C[C@@H]3COC[C@]3(COCc3ccccn3)C2)ncn1.O=C(O)C(F)(F)F.O=C(O)C(F)(F)F", "Percent Effect": -135.9}, {"molecule": "COc1ccc(CN2CC[C@@H](O)[C@@H]2Cc2cnn(C)c2)cc1.O=C(O)C(F)(F)F", "Percent Effect": -130.2}, {"molecule": "Cc1ccc(C(=O)N(Cc2cccnc2)C[C@@H]2CCC(=O)N2)s1", "Percent Effect": -86.25}, {"molecule": "Cc1ccc2nc(CN(C)Cc3n[nH]c4c3CCCCC4)[nH]c2c1C", "Percent Effect": 85.65}, {"molecule": "CNC(C)Cc1ccccc1Sc1ccc(O)cc1.Cl", "note": "(configuration not stated)", "Percent Effect": 87.88}, {"molecule": "COc1ccc(-c2ccnc(N)c2)c(OC)c1", "Percent Effect": -94.95}, {"molecule": "CN(Cc1nccs1)c1nc(-c2ccccn2)nc2c1CCNCC2", "Percent Effect": 83.34}, {"molecule": "O=C(c1cccnc1-c1ccoc1)N1C[C@H]2CC[C@@H]1C2", "Percent Effect": 6.669}, {"molecule": "Cc1ccc(CN2CCc3onc(COc4cccnc4)c3C2)s1.O=C(O)C(F)(F)F.O=C(O)C(F)(F)F", "Percent Effect": 3.567}, {"molecule": "COCCNC(=O)c1cccnc1Oc1ccc(Cl)cc1", "Percent Effect": -11.3}, {"molecule": "COc1ccc2nnc(C(=O)NCC3CCCC3)nc2c1", "Percent Effect": -78.39}, {"molecule": "CCn1nc(C)c2ccn(CC(=O)NCCN3CCCCC3)c(=O)c21", "Percent Effect": -46.75}, {"molecule": "NCC1(c2cccc(C(F)(F)F)c2)CCC1", "Percent Effect": 23}, {"molecule": "c1cc(-c2ccc3c(c2)C2(CCNCC2)CC3)ccn1", "Percent Effect": -27.62}, {"molecule": "CCOc1cc(C(=O)N2CCCC(c3noc(CC)n3)C2)ccn1", "note": "(configuration not stated)", "Percent Effect": -108.4}, {"molecule": "NC(=O)Cc1ccc(OCc2noc(C(=O)N3CCCC3)n2)cc1", "Percent Effect": -126.1}, {"molecule": "O=C1CCN(C(=O)CCc2ccc(Cl)cc2Cl)CCN1", "Percent Effect": -159.9}, {"molecule": "OC1CCN(c2ccnc3c(F)cc(Br)cc23)CC1", "Percent Effect": -18.79}, {"molecule": "CS(=O)(=O)N1CCO[C@@H]2CN(C(=O)C3CCOC3)CC[C@@H]2C1", "note": "(some centres not stated)", "Percent Effect": -33.97}, {"molecule": "CC(=O)C1(c2ccccc2)CCN(C(=O)C2CNCCO2)CC1", "note": "(configuration not stated)", "Percent Effect": -83.28}, {"molecule": "COc1cccc(CN(C)C(=O)c2csc(-c3nnc[nH]3)n2)c1", "Percent Effect": -25.24}, {"molecule": "CC(C)n1cc(-c2nc3cc(S(=O)(=O)N4CCCC4)ccc3n2C)cn1", "Percent Effect": -92.66}, {"molecule": "CCC1CN(CC(=O)NCCN2CCCC2)c2ccccc2S1", "note": "(configuration not stated)", "Percent Effect": 62.37}, {"molecule": "CCSc1ncc(-c2cc(C3CC3)nc(N)c2C#N)cn1", "Percent Effect": 1.431}, {"molecule": "CS(=O)(=O)N1CCC2(CC1)CN(CC1CCOC1)c1ccccc12.O=C(O)C(F)(F)F", "note": "(configuration not stated)", "Percent Effect": -57.4}, {"molecule": "NC(=O)Nc1ccc(C(=O)NCCn2cccc2)cc1", "Percent Effect": -116.7}, {"molecule": "CC1(C)CN(Cc2c[nH]c(CC3CCCC3)n2)CC[C@]1(C)O", "Percent Effect": -34.05}, {"molecule": "CN1CC(=O)N(c2ccccc2)CC12CCN(C(=O)c1cnccn1)C2.O=C(O)C(F)(F)F", "note": "(configuration not stated)", "Percent Effect": -66.28}, {"molecule": "CN1CCN(S(=O)(=O)c2cccnc2)c2cnccc21", "Percent Effect": -116.1}, {"molecule": "O=C(CN1C[C@H]2CC[C@@H]1CN(Cc1ccccn1)C2)NCc1cccs1", "Percent Effect": 67.17}, {"molecule": "O=C(C1CCC2(CCN(Cc3cccnc3)CC2)CO1)N1CCCC1.O=C(O)C(F)(F)F.O=C(O)C(F)(F)F", "note": "(configuration not stated)", "Percent Effect": -51.34}, {"molecule": "O=C(O)C(F)(F)F.O[C@@H]1CCN(CC2CC2)[C@H]1Cc1ccccc1", "Percent Effect": 63.26}, {"molecule": "Cc1nn(C)c2c(=O)n(CC(=O)NCCN3CCCCCC3)ccc12", "Percent Effect": 8.921}, {"molecule": "Cc1noc(CN(C)CC2CCCN(CCc3ccc(Cl)cc3)C2)n1", "note": "(configuration not stated)", "Percent Effect": -81.63}, {"molecule": "CCCn1ncc(CN(Cc2ccsc2)Cc2ccco2)c1C", "Percent Effect": -133.4}, {"molecule": "Cc1ccc(C(C(=O)NCCN2CCCCCC2)N(C)C)cc1", "note": "(configuration not stated)", "Percent Effect": 58.29}, {"molecule": "O=C(NCCN1CCCCC1)c1nc2ccccc2c(=O)[nH]1", "Percent Effect": -48.08}, {"molecule": "CC(C)[C@H](NC(=O)NC1CCS(=O)(=O)C1)C(=O)NCc1ccccc1", "note": "(some centres not stated)", "Percent Effect": -124.5}, {"molecule": "CN(C)C(=O)CN1CCCC1c1cccc(Cc2ccccc2F)n1", "note": "(configuration not stated)", "Percent Effect": 67.28}, {"molecule": "CCS(=O)(=O)NCc1cccnc1N1CCCC(O)C1", "note": "(configuration not stated)", "Percent Effect": -44.06}, {"molecule": "CC(C)CC(C)NC1CCN(c2cccc(-c3cscn3)c2)CC1", "note": "(configuration not stated)", "Percent Effect": 51.64}, {"molecule": "CN(C)S(=O)(=O)c1ccc2c(c1)N(Cc1ccccn1)CCC2", "Percent Effect": -104.8}, {"molecule": "COCCCNC(=O)c1cc(-c2cnc(N3CCOCC3)nc2)cn1C.O=C(O)C(F)(F)F", "Percent Effect": -55.95}, {"molecule": "Cc1csc(CNC(=O)NCC(C)Cn2nc(C)cc2C)n1", "note": "(configuration not stated)", "Percent Effect": -114.8}, {"molecule": "COc1cc(CCC(=O)NC(C)C)ccc1OCC(F)(F)F", "Percent Effect": -88.73}, {"molecule": "Nc1ncncc1-c1noc([C@@H]2CCCN2CCCc2ccccc2)n1", "Percent Effect": -66.01}, {"molecule": "c1ccc(-c2nc3c(c(NCCn4ccnn4)n2)CCNCC3)nc1", "Percent Effect": 6.036}, {"molecule": "Cc1cc(-c2cc(S(=O)(=O)N3C[C@H](C4CC4)[C@@H](N)C3)c(C)s2)[nH]n1", "Percent Effect": 61.47}, {"molecule": "O=C(c1cncc(NCC2COc3ccccc3C2)n1)N1CCCC1", "note": "(configuration not stated)", "Percent Effect": -147.2}, {"molecule": "Cc1cc(C)c2cc(CNC3CCCCC3)c3nn(C)c(=O)n3c2c1", "Percent Effect": 78.75}, {"molecule": "CC(C)(CNC(=O)C1(c2cccc(Br)c2)CCOCC1)C(=O)O", "Percent Effect": -116.6}, {"molecule": "O=C(O)C(F)(F)F.O=C(O)C(F)(F)F.c1cncc(-c2ccc3c(c2)CCC32CCN(Cc3ccco3)CC2)c1", "Percent Effect": 73.11}, {"molecule": "O=C(c1cccnc1SCc1ccccc1)N1CCOCC1", "Percent Effect": -36.51}, {"molecule": "CC(N)Cc1ccccc1Sc1ccccc1.O=C(O)/C=C\\C(=O)O", "note": "(configuration not stated)", "Percent Effect": 77.8}, {"molecule": "CC(=O)C1(c2ccccc2)CCN(C(=O)CC2CNCCO2)CC1", "note": "(configuration not stated)", "Percent Effect": -46.22}, {"molecule": "CCN1CCC(NC(=O)CN2CCCC(NS(C)(=O)=O)C2)CC1", "note": "(configuration not stated)", "Percent Effect": -94.92}, {"molecule": "CC(C)OC(=O)N1CCC(c2nnc(Cn3ccnc3)n2C)CC1", "Percent Effect": -243.5}, {"molecule": "Cc1ccc(C(C(=O)NCCN2CCC(CO)CC2)N(C)C)cc1", "note": "(configuration not stated)", "Percent Effect": -10.34}, {"molecule": "OCc1ccccc1CNCC1CNc2ccnn2C1", "note": "(configuration not stated)", "Percent Effect": -1.893}, {"molecule": "CC(C)c1nccc(-c2nccn2CCS(C)(=O)=O)n1", "Percent Effect": -2.25}, {"molecule": "CCOC[C@]12COC[C@H]1CN(Cc1cccc(OC)c1)C2.O=C(O)C(F)(F)F", "Percent Effect": -1.674}, {"molecule": "Cc1cc2n(n1)CC(CNC1CCN(Cc3ccccn3)CC1)CN2", "note": "(configuration not stated)", "Percent Effect": -56.82}, {"molecule": "Cc1cc(NC(=O)NCCOc2ccc(Cl)cn2)no1", "Percent Effect": -49.88}, {"molecule": "Cc1ccc2[nH]c(CN(C)Cc3n[nH]c4c3CCC4)nc2c1", "Percent Effect": 82.04}, {"molecule": "O=C(O)C(F)(F)F.O=C(O)C(F)(F)F.O=C(O)C(F)(F)F.c1cc(COC[C@]23COC[C@H]2CN(Cc2ccncc2)C3)ccn1", "Percent Effect": -128.8}, {"molecule": "O=C(Nc1cccnc1)N(Cc1ccccc1)C1CC1", "Percent Effect": -66.01}, {"molecule": "COc1ccc(CCN)cc1-c1ccc(O)cc1", "Percent Effect": 84.96}, {"molecule": "Cc1cc(CNCC2(O)CCOCC2)ccc1Br", "Percent Effect": 44}, {"molecule": "COc1ccc(-c2cc(CN)ccc2F)c(OC)c1OC", "Percent Effect": 12.18}, {"molecule": "CCOC(=O)COc1nc(CC(C)C)c2c(c1C#N)CCC2", "Percent Effect": -73.52}, {"molecule": "Cc1nnsc1CN1C[C@H]2CC[C@@H]1CN(Cc1ccccn1)C2", "Percent Effect": -7.135}, {"molecule": "Cc1nnn2c1COC(CNC(=O)c1cccn1C)C2", "note": "(configuration not stated)", "Percent Effect": -28}, {"molecule": "COc1ccccc1CNC(C)c1ccc2[nH]c(=O)[nH]c2c1", "note": "(configuration not stated)", "Percent Effect": -107.7}, {"molecule": "COc1cc(CNC(C)Cn2cccn2)cc(OC)c1OC.Cl", "note": "(configuration not stated)", "Percent Effect": -15.53}, {"molecule": "CCOc1cccc(C(C)NCc2ccc(OC)c(OC)c2OC)c1", "note": "(configuration not stated)", "Percent Effect": 77.1}, {"molecule": "COc1ccc(C(C)NCc2c[nH]nc2C)cc1Br.Cl", "note": "(configuration not stated)", "Percent Effect": 17.2}, {"molecule": "COc1cccc(CNC(C)Cn2cccn2)c1OC.Cl", "note": "(configuration not stated)", "Percent Effect": -25.91}, {"molecule": "COc1ccc(CNC(C)c2cccc(Br)c2)c(OC)c1OC.Cl", "note": "(configuration not stated)", "Percent Effect": 66.18}, {"molecule": "COc1cc(CNC(C)Cn2cccn2)cc(Cl)c1OC.Cl", "note": "(configuration not stated)", "Percent Effect": -39.22}, {"molecule": "CCOc1cccc(C(C)NCc2c(C)nn(C)c2N(C)C)c1", "note": "(configuration not stated)", "Percent Effect": -4.179}, {"molecule": "COc1cc(CNC(C)c2cccc(Cl)c2)cc(OC)c1OC", "note": "(configuration not stated)", "Percent Effect": 62.46}, {"molecule": "CC1c2ncc(CNC(=O)C3CC3)n2CCN1Cc1ccccn1.O=C(O)C(F)(F)F.O=C(O)C(F)(F)F", "note": "(configuration not stated)", "Percent Effect": -38.32}, {"molecule": "Cc1sc(CS(C)(=O)=O)nc1-c1ccc(Cl)cc1", "Percent Effect": -81.11}, {"molecule": "Cc1cc(N2CCC3(CCCN(C4CCOCC4)C3=O)C2)ccn1", "note": "(configuration not stated)", "Percent Effect": -85.7}, {"molecule": "Cc1cc(NC(=O)N2CCCC2CN2CCOCC2)nn1C", "note": "(configuration not stated)", "Percent Effect": -54.38}, {"molecule": "Cc1n[nH]cc1CNC1CCN(c2ccc(F)cc2)CC1.Cl", "Percent Effect": -38.43}, {"molecule": "COc1cccc(-c2n[nH]cc2CNC2CCN(C3CC3)CC2)c1.Cl", "Percent Effect": 18.36}, {"molecule": "Cc1n[nH]cc1CNC1CCN(c2cccc(C(F)(F)F)c2)CC1", "Percent Effect": 62.67}]}]}
